Source: PubChem BioAssay (NCI)
Compounds without any hit were thinned out: in the full panel of roughly 83,000, 20% have a hit.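 96-well plates, one dose, 48 hours. Percent growth reported; active if below 10.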 The source made the active and inactive calls.

The compounds below were run on SK-MEL-28 melanoma (assay: NCI-60 one-dose screen, 48 h (100 = growth as untreated, 0 = no growth, -100 = all killed)). Settings: 10 µM unless noted.

Structure (SMILES)	growth
Nc1cc2ccccc2c(=O)n1NC(=O)c1ccc(Br)cc1	88% (inactive)
COc1cc(C2CC(c3ccc(S(=O)(=O)NCCNc4nc(N(C)C)nc(N5CCOCC5)n4)cc3)=Nc3c(N)nc(N)nc3N2)cc(OC)c1OC (centres undefined)	100% (inactive)
Cn1cc(-c2cc(N)n3nc(-c4c[nH]c5ccccc45)cc3n2)c2ccccc21	-98.8% (active)
COc1ccc2[nH]c(=O)c(CSc3ccccc3Nc3nccc(-c4ccc(C(F)(F)F)cc4)n3)cc2c1	51.4% (inactive)
